Assay outcomes from PubChem.
Sampled rows, rich in hits. Any-hit rate of the full collection: about 9.2%.
ELG1 repair inh: inhibitors of ELG1-dependent DNA repair in HEK293T cells; HEK293T ELG1-luciferase reporter, luminescence, 16 h; DNA damage induced by 5-fluorouridine; Potency, µM (titrated, usually from 46.1 µM), without a hit: at the highest dose activity change, negative = inhibition, most hits filed as inhibitors; hit rate 2.3% among 330,000; note: % is set by controls: 0 for no effect and ±100 for the full control effect; nearly all actives have a fitted effect of over 55% in size
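In this reporter screen, reduction of luminescence relative to DMSO vehicle indicated activity. Compounds and 5-fluorouridine were added together to 2,000 cells per well, incubated for 16 hr at 37 °C, then developed with ONE-Glo.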
NPC1 prom act: NPC1 promoter activation. hit rate 2.4% among 320,000. Potency, µM (top dose mostly 9.22 µM), without a hit: at the highest dose activation, hits mostly activators. Huh7 NPC1 promoter luciferase reporter, 24 h; note: % of control where 0% means no effect; nearly all actives have a fitted effect of over 60% in size
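Huh7 reporter cells (NPC1 promoter driving luciferase) are dosed with compound for 24 h at 37 °C, 5% CO2; luciferase detection reagent is then added and luminescence measured after 10 min at ambient temperature.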
ELG1 genotoxic: induces genotoxicity in HEK293T cells with luciferase-tagged ELG1; HEK293T ELG1-luciferase reporter, luminescence, 16 h; AID 504466; hit rate 1.3% among 330,000; Potency, µM (doses to about 46 µM), for inactives: at the top dose activity change, positive = activation, usual class: activators; note: % of control where 0% means no effect; nearly all actives have a fitted effect of over 60% in size
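Reporter readout depends on ELG1 protein level, which increases with genetic stress. After 16 hr compound exposure at 37 °C, luciferase activity was quantified using ONE-Glo.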
Rab9 promoter act: Rab9 promoter activation; hit rate 2.8% among 320,000; Huh7 Rab9 promoter-luciferase reporter, luminescence, 24 h; AID 485297; Potency, µM (series often up to 9.22 µM), for the others: at the top dose activation, negative = inhibition, most hits filed as activators; note: % of control where 0% means no effect; nearly all actives have a fitted effect of over 60% in size
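Quantitative HTS format; Huh7 Rab9-luciferase reporter cells (1500/well) receive compound 2 h post-plating, incubate 24 h at 37 °C, then get luciferase reagent for 10 min before luminescence reading.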
FLuc counter: inhibits or activates purified firefly luciferase, miR-21 counter-screen | purified FLuc, Km substrates, luminescence inhibition | P08659 | Potency, µM (doses to about 57.5 µM), inactives show top-dose activity change, negative = inhibition, usual class: inhibitors | hit rate 6.9% among 360,000 | AID 588342;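 note: plate controls were vehicle for no effect and reference inhibitor for full effect; nearly all actives have a fitted effect of over 55% in size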
Target sequence (P08659 whole entry, looked up): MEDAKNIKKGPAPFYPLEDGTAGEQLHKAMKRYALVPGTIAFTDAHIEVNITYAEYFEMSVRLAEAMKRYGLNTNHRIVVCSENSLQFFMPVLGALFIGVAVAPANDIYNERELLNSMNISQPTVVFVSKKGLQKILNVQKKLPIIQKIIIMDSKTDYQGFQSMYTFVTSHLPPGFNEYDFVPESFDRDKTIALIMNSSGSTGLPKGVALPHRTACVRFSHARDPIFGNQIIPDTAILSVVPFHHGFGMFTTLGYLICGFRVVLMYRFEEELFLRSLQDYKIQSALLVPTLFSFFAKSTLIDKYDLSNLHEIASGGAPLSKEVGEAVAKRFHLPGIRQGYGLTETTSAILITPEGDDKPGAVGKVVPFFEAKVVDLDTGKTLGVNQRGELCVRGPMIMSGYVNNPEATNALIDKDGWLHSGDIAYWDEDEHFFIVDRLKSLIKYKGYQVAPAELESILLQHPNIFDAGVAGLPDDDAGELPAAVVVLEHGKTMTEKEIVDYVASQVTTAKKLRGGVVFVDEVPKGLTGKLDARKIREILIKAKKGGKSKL
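Purified P. pyralis luciferase (10nM final) with 10uM D-luciferin and 10uM ATP (Km levels) in 50mM Tris acetate pH 7.5, 10mM Mg acetate, 0.01% Tween-20, 0.05% BSA; qHTS 6-point titration, ~60 µM downward; luminescence read.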
SMN2 splice enh: enhancers of SMN2 splice variant expression. HEK293 SMN2-luciferase splicing reporter, luminescence, 30-36 h. Potency, µM (series often up to 46.1 µM), without a hit: at the highest dose activity change, positive = activation, most hits filed as activators. hit rate 2.8% among 210,000; note: % of control where 0% means no effect; nearly all actives have a fitted effect of over 55% in size
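qHTS luciferase splicing reporter: luminescence rises when SMN2 exon 7 is included in transfected HEK293 cells. Compound exposure lasted 30-36 h at 37C, with 4.5 mM final sodium butyrate as control, followed by a ONE-Glo read.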
ELG1 FLuc counter: luciferase inhibition in cell-free luciferin readout for ELG1 hits; Potency, µM (doses to about 46.1 µM), for inactives: at the top dose activity change, negative = inhibition, actives largely listed as inhibitors; cell-free firefly luciferase luminescence counter-screen, ViewLux; shares compounds with ELG1 repair inh; hit rate 3% among 350; AID 624247; note: % is set by controls: 0 for no effect and ±100 for the full control effect
ELG1 Luc conf: inhibits ELG1-dependent DNA repair in HEK293T cells, confirmed; Potency, µM (top dose mostly 46.1 µM), for inactives: at the top dose activity change, negative = inhibition, actives largely listed as inhibitors; hit rate 68% among 670; AID 624248; shares compounds with ELG1 repair inh; HEK293T ELG1-luciferase levels, luminescence; cells co-treated with 5-fluorouridine; note: % is set by controls: 0 for no effect and ±100 for the full control effect; nearly all actives have a fitted effect of over 55% in size
ELG1-Luc MMS: MMS-stimulated human ELG1 repair inhibition, confirmed. shares compounds with ELG1 repair inh. HEK293T luciferase-tagged ELG1 level, MMS stimulated. Potency, µM (titrated, usually from 46.1 µM), for inactives: at the highest dose activity change, negative = inhibition, actives largely listed as inhibitors. hit rate 53% among 670. AID 624249; note: % is set by controls: 0 for no effect and ±100 for the full control effect; nearly all actives have a fitted effect of over 60% in size
ELG1 5FU viab: confirmation of ELG1 repair inhibitors: viability with 5FU. AID 624250. shares compounds with ELG1 repair inh. 670 tested, under 10 active. cell viability with 5-FU, ELG1-dependent repair. Potency, µM (titrated, usually from 46.1 µM), inactives show at the top dose activity change, negative = viability loss, usual class: cytotoxic;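 note: ELG1-luc HEK293T cells cotreated with 5-fluorouridine at 10 µM final; viability measured 16 h after compound addition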
ELG1 MMS viab: confirmation of ELG1 repair inhibitors: viability with MMS; shares compounds with ELG1 repair inh; AID 624251; hit rate 33% among 670; Potency, µM (highest dose often 46.1 µM), for inactives: at the highest dose activity change, negative = viability loss, actives largely listed as cytotoxic; Cell viability with MMS, ELG1-dependent DNA repair;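 note: ELG1-luc HEK293T cells co-treated with 10 µM MMS; viability read 16 h after compound addition; % is set by controls: 0 for no effect and ±100 for the full control effect; nearly all actives have a fitted effect of over 60% in size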
Cell viab unstim: counter-screen for ELG1 repair inhibitors: unstimulated cell viability; shares compounds with ELG1 repair inh; cell viability counter-screen, unstimulated, luminescence; Potency, µM (highest dose often 45.9 µM), without a hit: top-dose activity change, negative = loss of viability, actives largely listed as cytotoxic; hit rate 8% among 900; AID 624252;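 note: compound exposure lasted 16 hours before reading; % is set by controls: 0 for no effect and ±100 for the full control effect; nearly all actives have a fitted effect of over 55% in size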
FLuc biochem: firefly luciferase inhibition counter-screen. shares compounds with ELG1 repair inh. purified firefly luciferase, luminescence counter-screen. Potency, µM (series often up to 57.5 µM), for inactives: at the top dose activity, negative = inhibition, most hits filed as inhibitors. hit rate 10% among 350; note: % is set by controls: 0 for no effect and ±100 for the full control effect
Starred values were filed as active, the others as inactive; ? = inconclusive; / = no result given; ! = not active in a repeat; [ ] = dose if it differs, or a comment. Calls come from the whole dose curve; as a rule, active = well fitted curve in the direction sought with a large enough effect; inconclusive = small, poorly fitted or top-dose-only effect, or another doubt; inactive = no such curve, though single readings can be large; an effect the other way counts as inactive or inconclusive. Potency is the fitted concentration of half-maximal effect.

SMILES	ELG1 repair inh	NPC1 prom act	ELG1 genotoxic	Rab9 promoter act	FLuc counter	SMN2 splice enh	ELG1 FLuc counter	ELG1 Luc conf	ELG1-Luc MMS	ELG1 5FU viab	ELG1 MMS viab	Cell viab unstim	FLuc biochem
Cc1ccc(NC(=O)c2ccc(OC(=O)c3cc4ccccc4o3)cc2)cc1	?	3.5µM*	3.2µM*	2µM*	-14%	10µM*	65%	/	/	/	/	-1%	?
COc1ccc(S(=O)(=O)NCc2ccncc2)cc1NC(=O)c1ccc(Cl)cc1	?	-8%	-6%	-8%	-2%	/	9%	18µM*	?	-3%	?	?	-2%
CC(=O)c1cccc(NC(=O)/C(=C/c2ccncc2)NC(=O)c2ccccc2)c1	3%	0%	0%	2%	0%	/	/	/	/	/	/	/	/
COc1nc(Nc2nc3ccccc3c(=O)[nH]2)nc2ccc(C)cc12	4.6µM*	-34%	-8%	-30%	-2%	/	/	2.2µM*	3.1µM*	?	7%	-5%	/
O=C(NCc1ccc(Cl)cc1)c1cccc(S(=O)(=O)N2CCCC2)c1	?	-5%	-2%	-2%	2%	/	/	/	/	/	/	/	/
Cc1ccc(CNC(=O)c2ccc(N3CCC4(CC3)CC(c3ccccc3)=NO4)c(NC(=O)c3ccco3)c2)cc1	1.2µM*	-8%	-1%	0%	4%	/	/	?	?	?	?	1%	/
Cc1cc(C)cc(NC(=O)N2CCCC2C(=O)Nc2ccc(-n3cnnn3)cc2)c1 (stereo not given)	?	0%	-1%	1%	0%	9%	/	?	-8%	?	-1%	2%	/
Cn1cnc(Sc2ncnc3nc[nH]c23)c1[N+](=O)[O-]	?	1%	3%	3%	-14%	/	0%	?	?	-1%	-1%	16µM*	4%
O=C(CN1C(=O)c2ccccc2S1(=O)=O)N1CCN(c2ccccc2F)CC1	?	3%	0%	9%	?	-5%	/	/	/	/	/	/	/
CC(C)c1nn2c(=O)cc(COC(=O)c3ccc(NC(=O)c4ccccc4Cl)cc3)nc2s1	/	/	/	/	-2%	/	/	/	/	/	/	/	/
O=C(Nc1ccc(N2CCCC2)c(Cl)c1)c1ccc([N+](=O)[O-])cc1	1.8µM*	3%	7%	11%	-11%	4%	/	?	-14%	?	-5%	-3%	/
Cn1cccc1/C=N\NC(=O)Cc1ccc(Br)c2ccccc12	3.7µM*	-14%	-6%	-12%	-13%	-59%	/	?	7.9µM*	-13%	7.9µM*	?	/
COc1ccc(C(=O)N/C(=C\c2cccs2)c2nc3ccccc3[nH]2)cc1OC	2.3µM*	-1%	-2%	0%	?	-17%	/	7.9µM*	1%	?	-1%	?	/
O=C(NC1CCCC1)c1cc(COc2ccc3ncccc3c2)on1	2.3µM*	-28%	-2%	-41%	?	/	-3%	?	2.5µM*	-3%	3.2µM*	?	?
CN(CCOc1ccc(Cl)cc1)C(=O)c1cc(S(=O)(=O)N2CCOCC2)ccc1N1CCCC1	?	-5%	-3%	1%	0%	/	/	/	/	/	/	/	/
Cc1noc(NS(=O)(=O)c2ccc(NC(=O)c3ccc(Br)o3)cc2)c1C	11%	4%	2%	0%	-14%	-3%	/	/	/	/	/	/	/
N#CC1=C(N)OC2=C(C(=O)CCC2)C1c1cc2c(cc1Cl)OCO2 (stereo not given)	15%	-2%	1%	0%	3%	/	/	/	/	/	/	/	/
N#Cc1cc2cc3c(cc2nc1SCC(=O)N1CCOCC1)OCCO3	?	?	?	?	-7%	/	-13%	/	/	/	/	?	?
CCc1ccccc1O	/	/	/	/	/	-7%	/	/	/	/	/	/	/
Cc1cc(C(C)(C)C)ccc1OCC(=O)N/N=C\c1c(C)n(C)n(-c2ccccc2)c1=O	8%	0%	-6%	-1%	?	/	/	/	/	/	/	/	/
COc1ccc(C[C@H](N)C(=O)N[C@H]2[C@@H](O)[C@H](n3cnc4c(N(C)C)ncnc43)O[C@@H]2CO)cc1	2.5µM*	-36%	-58%	-46%	4%	/	/	3.1µM*	1.6µM*	?	2.2µM*	2.2µM*	/
Cc1cccc(-c2nc(N)nc(N)n2)c1	?	21%	?	?	?	/	/	/	/	/	/	/	/
O=C(Nc1ccccc1)OC[C@H](CN1CCCCC1)OC(=O)Nc1ccccc1	/	/	/	/	/	-7%[20.6 µM]	/	/	/	/	/	/	/
O=C(Cn1ncc2c3ccccc3n(Cc3cccc(Cl)c3)c2c1=O)NCCCN1CCCCC1	/	/	/	/	-2%	7%	/	/	/	/	/	/	/
Cc1nc(N)nc(N)c1/C=C/C(C)(C)c1ccc(Cl)cc1	0.23µM*	-11%	-17%	-26%	4%	-53%	?	7.9µM*	14µM*	?	?	0.056µM*	6%
O=C(Nc1cc(Br)ccc1O)c1cnn2c(C(F)F)cc(C3CC3)nc12	2.3µM*	-2%	-6%	12%	1%	-5%	/	1µM*	15%	?	-3%	?	/
